SMILES strings stand for the structures. Where “and” joins values, the source holds several entries; their conditions need not be identical. Equal values may be shown once. Screen size: about 69,000 compounds; about 2,600 (3.8%) were called active. This is one part of a sample in which actives are shown more often than they occur. Rule as the data show it: active = activity change below about -70% (passing the limit was not always enough); inconclusive = no clear call, values can overlap the other calls. Some compounds were tested as several samples or in several runs, with calls that do not always agree.

The assay in a line: inhibitors of Toxoplasma growth in IFN-γ-primed hosts – cell-based, primary screen (AID 1259416).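 Also: host cells are HeLa cells infected with Toxoplasma gondii.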 Particulars: Toxoplasma gondii growth in IFN-gamma-treated host cells; stronger effect = lower value; concentration not given here.
Turning to `COCC(=O)N1CCC2(CC1)C(=O)N(c1cncnc1)c1ccccc12`, the activity change, negative = inhibition was -5.94% (inactive).
For `CN(C)c1ncccc1CNC(=O)c1cnc2c(c1)nnn2C` the value was 2.4% (inactive); for `COc1ccc(-c2nc(C)c(CCNS(=O)(=O)c3ccccc3)s2)cc1OC`, 132% (inactive); for `CNC[C@@H]1OCCCC[C@H](C)Oc2ccc(NS(=O)(=O)c3ccc(F)cc3)cc2C(=O)N([C@@H](C)CO)C[C@@H]1C`, 41.1% (inactive).
Consider `O=S(=O)(CCSCc1ccc(Cl)cc1)CCSCc1ccc(Cl)cc1`, for which the activity change, negative = inhibition is -10% (inactive).
For the compound `Cc1ccc(O)c(CCc2ccccc2)n1`, the activity change, negative = inhibition is 8.51% (inactive) and 1.67% (inactive).
Then `Cc1ccc(-c2cc(C(=O)Nc3ccc4c(c3)N(S(C)(=O)=O)CCC4)[nH]n2)cc1`, with -78.5% (active); and `Cn1c(=O)c(-c2nc(-c3cccs3)no2)c(O)c2ccccc21`, with 67.9% (inactive); and `CC(C)NC(=O)N1CC2(C1)[C@H](c1ccccc1)[C@H](CO)N2C(=O)C1CCOCC1`, with -2.06% (inactive).
For `CC(C)NC(=O)COc1cccc(-c2nc(Nc3ccc4[nH]ncc4c3)c3ccccc3n2)c1`, the activity change, negative = inhibition was -76.1% (active).
For `CC1=C(C(=O)NCCCN2CC(C)CC(C)C2)C2(CCN(Cc3ccccc3)CC2)OC1=O` (configuration not stated) the value was -65.1% (inactive); for `CCCN1CCN(C(=O)c2nc(-c3cccc(F)c3)n3c2CCCCC3)CC1`, 3.76% (inactive).
As to `CCN1CCN(c2nc(-c3ccc(OC)cc3)nc3ccccc23)CC1`, the activity change, negative = inhibition is -47.8% (inactive).
As to `CC1(C)CC(=O)c2cnc3cc(-c4ccccc4)nn3c2C1`, the activity change, negative = inhibition was -86.8% (active).
For `CCCNS(=O)(=O)c1ccc(CCC(=O)N2CCCC2)cc1` the value was -8.43% (inactive).
Then `Cc1nn(C)cc1-c1c(-c2ccccc2)ncn1CCNC(=O)c1ccncc1`, with -3.05% (inactive); and `Cc1noc(C)c1S(=O)(=O)N(C)C[C@@H]1OCCCC[C@H](C)Oc2ccc(NC(=O)CCC(F)(F)F)cc2C(=O)N([C@H](C)CO)C[C@H]1C`, with 94.9% (inactive).
Then `O=C(Cn1c(NCCCO)nc2ccccc21)c1ccccc1`, with -22.3% (inactive); and `N#C/C(=C\c1ccc(O)c(O)c1)C(=O)NCc1ccccc1`, with 5.59% (inactive); and `O=C(NCc1ccc(F)cc1)c1c(O)c2cccnc2n(-c2cccc(F)c2)c1=O`, with -108% (active).
For the compound `COc1ccc(NS(=O)(=O)c2cc3c4c(c2)CCC(=O)N4CCC3)cc1OC`, the activity change, negative = inhibition is 2.51% (inactive).
For the compound `CN1C(=O)c2cc(NC(=O)c3ccc4c(c3)OCO4)ccc2OC[C@@H]2O[C@H](CC(=O)O)CC[C@H]21`, the activity change, negative = inhibition was 8.45% (inactive).
For the compound `Cc1nc2cc(C(=O)NC3(c4ccc5c(c4)OCO5)CCCC3)ccc2s1`, the activity change, negative = inhibition is -5.47% (inactive).
Consider `Cc1ccc(Cl)cc1NC(=O)CN1C(=O)CCc2cc(S(=O)(=O)N3CCCCC3)ccc21`, for which the activity change, negative = inhibition is 0.0244% (inactive).
In the case of `O=C(CCc1nc(-c2ccccn2)no1)N1CCC(CCc2ccccc2F)CC1`, the activity change, negative = inhibition was 18.8% (inactive).
For `CC(C)CN1CCC2(C=C(C(=O)N(C)C)c3ccccc32)CC1` the value was -81.7% (active); for `COc1cccc(CC2(CO)CCN(c3ncnc4sccc34)CC2)c1`, -61.2% (inactive); for `O=C(c1cccs1)N1CCn2c(Cn3cccn3)cnc2C1`, 3.34% (inactive).
As to `COc1ccc(NC(=O)c2cc3c(s2)CCN3C(=O)C2CC2)cc1`, the activity change, negative = inhibition is 23.2% (inactive).
As to `CC(C)(C)CN1CC2CN(C(=O)Nc3ccccc3)CC21` (configuration not stated), the activity change, negative = inhibition is -37.8% (inactive).
Turning to `C[C@@H]1CN([C@H](C)CO)C(=O)c2cccc(NC(=O)c3ccc(-c4nccs4)cc3)c2O[C@@H]1CN(C)C(=O)Nc1ccc(C(F)(F)F)cc1`, the activity change, negative = inhibition was -77.7% (active).
For `C[C@H]1CN([C@@H](C)CO)C(=O)c2ccccc2-c2ccccc2CO[C@H]1CN(C)S(=O)(=O)c1cccc(C#N)c1` the value was 5.72% (inactive); for `COc1ccc(NC(=O)c2cccc(CN3C[C@@H](C)O[C@@H](C)C3)c2)cc1`, 26.7% (inactive); for `COc1ccc2c(c1)NC1(CCN(S(=O)(=O)c3c(C)nn(C)c3C)CC1)c1cccn1-2`, 1.37% (inactive).
As for `CC(=O)NCCc1csc(C2CCN(C(=O)NCc3ccc(F)cc3)CC2)n1`, the activity change, negative = inhibition was -3.56% (inactive).
Then `CC(C(=O)NCc1ccccc1F)N(c1ccccc1)S(C)(=O)=O` (configuration not stated), with 12.1% (inactive).
For `CN(C)C(=O)c1cccc(-c2ccccc2[C@@H]2[C@@H](CO)N(C(=O)C3CCCCC3)[C@H]2C#N)c1`, the activity change, negative = inhibition was -9.68% (inactive).
On to `COc1c(C)cnc(CN(C)C(=O)c2cnn3cc(C)cnc23)c1C`, for which the activity change, negative = inhibition was -3.21% (inactive).
For `O=C(COc1ccccc1Cl)Nc1ccc(Oc2ccc(F)cc2)c(C(F)(F)F)c1` the value was -7.01% (inactive); for `Cc1ccc(NC(=O)CN2C(=O)CCc3cc(S(=O)(=O)N4CCCCC4C)ccc32)cc1N(C)C` (configuration not stated), -103% (active); for `Nc1cccc(CCc2nc3ccccc3[nH]2)c1`, 22% (inactive).
For `Cn1nnc(-c2ccc(C(=O)NC(CN3CCCCC3)c3ccccc3)cc2)n1` (configuration not stated) the value was -0.396% (inactive).
Then `CO[C@@H]1CN(C)C(=O)c2ccc(NS(C)(=O)=O)cc2OC[C@@H](C)N(CC2CC2)C[C@@H]1C`, with -56.4% (inactive); and `COc1cc(OC)c(Nc2nc(-c3nnc(-c4ccccc4)o3)nc3ccccc23)cc1Cl`, with 268% (inactive); and `COc1ccc(-c2nc3c(s2)CN(S(=O)(=O)c2cccc(Cl)c2C)CC3)cc1`, with -94.8% (active).
Consider `Cc1ccc(Nc2nc(-c3nnc(-c4cccc(C)c4)o3)nc3ccccc23)cc1`, for which the activity change, negative = inhibition is 96.2% (inactive).
For `CS(=O)(=O)Nc1ccc(-n2cnc(-c3ccccc3)c2)cn1` the value was 11.6% (inactive); for `O=C(/C=C/c1ccc2c(c1)OCO2)NCc1ccc(F)cc1`, 2.56% (inactive).
For the compound `COC(=O)Nc1nc2ccc(Sc3ccccc3)cc2[nH]1`, the activity change, negative = inhibition is -69.1% (inactive) and 7.35% (inactive) and -78% (active).
For `Cc1cccc(Cc2c(C)[nH]n(-c3nc4ccccc4[nH]3)c2=O)c1`, the activity change, negative = inhibition is -124% (active).
For the compound `Cc1ccc(NC(=O)CC(=O)N2CCCC(c3nc(CC(C)C)no3)C2)cc1` (configuration not stated), the activity change, negative = inhibition is 25% (inactive).
For `COCCc1noc(CN2CCCC2c2ccccn2)n1` (configuration not stated) the value was 8.04% (inactive); for `O=S(=O)(c1ccccc1)N1CC2CN(Cc3ccc(O)cc3)CC2C1` (configuration not stated), -5.71% (inactive); for `Cc1[nH]c(/C=C2\C(=O)Nc3ccc(S(=O)(=O)Cc4c(Cl)cccc4Cl)cc32)c(C)c1C(=O)N1CCC[C@@H]1CN1CCCC1`, -79.5% (active) and -88.9% (active) and -63.2% (inactive).
Regarding `CCc1nc(CN2CCC3(CC2)C(=O)N(CCc2ccccc2)C(=O)N3C)c(C)[nH]1`, the activity change, negative = inhibition is -3.85% (inactive).
Consider `Cc1ccc(C(=O)Nc2ccc(Oc3ccc(C(C)(C)C)cc3)nc2)cc1`, for which the activity change, negative = inhibition was -31.5% (inactive).
On to `CC(=O)N1CCC(C(=O)NCc2ccccc2)(N(C(=O)c2ccc(C)cc2)c2ccc(F)c(F)c2)CC1`, for which the activity change, negative = inhibition is -32.1% (inactive).
Then `O=C(Sc1cccs1)c1csc(C2COc3ccccc3O2)n1` (configuration not stated), with -96.7% (active); and `Cc1ccc(Cl)cc1NC(=O)c1nnn(Cc2nc(-c3cccc(Cl)c3)oc2C)c1C`, with 55.8% (inactive).
Then `CN1C[C@@H]2C3(CCN(C(=O)Nc4ccccc4)CC3)CC[C@@]2(C(=O)N2CCCC2)C1`, with 6.69% (inactive).
For `N#Cc1ccc(C(=O)N2CCC3C2CCC(=O)N3c2cccnc2)cc1` (configuration not stated) the value was -20.1% (inactive).
As for `COCc1ncn2c1CN(C(=O)c1cnc(C)cn1)CCC2`, the activity change, negative = inhibition was 16.2% (inactive).
Then `Cc1cc(CN(C)C(=O)c2coc(COc3ccc4sc(C)nc4c3)n2)on1`, with 12.7% (inactive).
Then `COc1ccc(Br)cc1-c1nc(Cn2nnc(C(=O)Nc3cc(F)ccc3C)c2C)c(C)o1`, with 423% (inactive).
Then `COCCN1C(=O)CCc2cc(NC(=O)CC(C)(C)C)ccc21`, with 3.59% (inactive); and `Cc1oc(-c2ccc(NC(=O)c3ccc(C(C)(C)C)cc3)cc2)nc1Cn1cccn1`, with -96.9% (active); and `Cc1ccc(-c2nn(C(C)(C)C)c3ncnc(N)c23)cc1`, with -84% (active) and -73.5% (active).
Regarding `Cc1nc2ccccn2c1C(=O)N1CCCC(Cn2cc(C3CC3)nn2)C1` (configuration not stated), the activity change, negative = inhibition was 26.9% (inactive).
Then `N#Cc1ccccc1SCc1ccccc1`, with 27% (inactive).
Then `COc1ncc(-c2cccc(C(C)N3CCCC3)c2)c(OC)n1` (configuration not stated), with -10.7% (inactive); and `CC1CCN(c2cncnc2-n2cc(NC(=O)CC3CCCCC3)cn2)CC1`, with -88.5% (active); and `O=S(=O)(c1ccc(F)c(F)c1)N1CCC2(CC1)Nc1ccc(Cl)cc1-n1cccc12`, with 17.6% (inactive).
Then `CCOc1ccc(C2c3[nH]c4ccccc4c3CCN2C(=O)C2CC2)cc1` (configuration not stated), with -34.9% (inactive); and `O=C(c1cn(-c2ccccc2)nn1)N(Cc1ccsc1)CC1CCCO1` (configuration not stated), with 1.85% (inactive); and `O=C(NC1CC1)C1CN(Cc2cnc(NCc3ccccc3)nc2)CCN1` (configuration not stated), with -0.724% (inactive).
Consider `CC(=O)N1CCC(c2cc3c(ncn3C(C)C)c(-c3ccccc3)n2)CC1`, for which the activity change, negative = inhibition is -106% (active).
For `CCCCc1ncc(CN2CCN(c3ccccc3OC)CC2C)[nH]1` (configuration not stated), the activity change, negative = inhibition is -2.06% (inactive).
For `COc1cc2c(cc1CNC(=O)c1cc3n(n1)CCCN(C)C3)CCC2` the value was 5.16% (inactive); for `COc1ccc(CCCOC(Cn2ccnc2)c2ccc(OC)cc2)cc1` (configuration not stated), -83.3% (active).
In the case of `C[C@H]1CN([C@@H](C)CO)S(=O)(=O)c2ccc(C#Cc3cccc(F)c3)cc2O[C@@H]1CN(C)S(=O)(=O)c1cn(C)cn1`, the activity change, negative = inhibition was -91.2% (active).
For `Cc1oc(-c2cccc(Oc3ccccc3)c2)nc1CN1[C@@H]2CC[C@H]1CNC(=O)C2`, the activity change, negative = inhibition is -8.53% (inactive).
For `COc1ccccc1NC(=O)Cn1ncc2c(N3CCN(c4ccccc4)CC3)ncnc21` the value was 74% (inactive).
With `COCc1cnc2n1CCN(C(=O)c1oc3ccccc3c1C)C2C` (configuration not stated), the activity change, negative = inhibition was 1.32% (inactive).
In the case of `CC1CCCN(C(=O)CCNc2c(-c3ccc(F)cc3)nc3cnccn23)C1` (configuration not stated), the activity change, negative = inhibition is 229% (inactive).
With `COCC#Cc1ccc([C@@H]2[C@@H](CO)N3CCCCN(C(=O)NC4CCCC4)C[C@H]23)cc1`, the activity change, negative = inhibition is -18.5% (inactive).
Then `Cc1noc(C)c1S(=O)(=O)Nc1cccc2c1O[C@H](CN(C)Cc1ccc(C(F)(F)F)cc1)[C@H](C)CN([C@@H](C)CO)C2=O`, with 25.4% (inactive); and `COc1ccc(-c2nc3ccccc3n2-c2cc(C(C)(C)C)c(O)c(C(C)(C)C)c2)cc1`, with -86.1% (active).

The values above are taken from PubChem BioAssay AID1259416 (Broad Institute, 2018).
